The values that follow come from ChEMBL document CHEMBL3988442, “University of Dundee, Small-Polar-MMV Screening Library” (2021).

Structures are written as SMILES. Out of some 69,000 compounds screened, about 950 (1.4%) showed an effect of 50% or more. For the sample, strong results were picked, then their nearest neighbours and some compounds at random.

In the assay the test system is Mycobacterium tuberculosis. Nature of the assay: Cornell M. t heat shock assay. Also: in the data most compounds retested in dose-response had high values. Format: functional, organism-based. Also on record: dose or concentration left out as unconfirmed.
Regarding `O=S(=O)(Cc1nc(C2CC2)no1)c1cc(F)ccc1F`, the “Percent Effect” value is 12.65%. Then `CN(C)CCN(C(=O)Cc1ccc2c(c1)OCCO2)C1CCN(C)CC1.O=C(O)CC(O)(CC(=O)O)C(=O)O`, with -33.14%; and `CS(=O)(=O)N1CCN(c2ccnc(N3CCCC3)n2)CC1`, with 3.373%; and `CO[C@@H]1CC[C@H]2[C@H]1OCCN2CC1CC1.O=C(O)C(F)(F)F`, with -34.92%. Consider `Cc1cc(NC(=O)C(C)Nc2cccc(COCc3ccco3)c2)on1` (stereo unspecified), for which the “Percent Effect” value came out at 4.042%.

As for `CSc1ccc(CNC(c2ccccc2)c2nccn2C)cc1` (stereo unspecified), the “Percent Effect” value was determined as 105.2%. Turning to `CN(Cc1ncc(-c2ccccc2)o1)CC1CCCN1c1cccnn1` (stereo unspecified), the “Percent Effect” value is 0.462%. As to `CCc1cnc(CN(C)C2CCN(CCc3cccs3)C2)o1` (stereo unspecified), the “Percent Effect” value is recorded as -5.267%.

`CC(C)Cc1nc(CN(C)c2cc(C(C)C)nc3ccnn23)no1`: the “Percent Effect” value was found to be 23.84%. For `CNC(=O)C1Cn2ccnc2C2(CCN(Cc3cccc(C)n3)CC2)O1.O=C(O)C(F)(F)F` (stereo unspecified), the “Percent Effect” value was determined as -1.384%. The value for `Cc1ccc(CN2CCc3onc(C(=O)Nc4cccnc4)c3C2)o1.O=C(O)C(F)(F)F.O=C(O)C(F)(F)F` was 26.18%. Then `Cc1ccoc1C(=O)N1CC[C@@H]2CN(C3CCOCC3)CCO[C@@H]2C1.O=C(O)C(F)(F)F`, with 6.269%; and `CCc1cn[nH]c1C1CCN(c2cc(C)c3cc(OC)ccc3n2)CC1`, with 2.652%.

For the compound `CCN(CCN(C)C)c1nc(CCN)nc2sc(C)c(C)c12`, the “Percent Effect” value came to 91.54%. Then `CNc1cc(C)nc(N2Cc3cnn(Cc4ccc(F)cc4)c3C2)n1`, with -20.76%; and `Cc1cnc(CN2CCN(c3ccc4nncn4n3)C(C)C2)cn1` (stereo unspecified), with -3.544%.

As for `Cc1cccc2nc(CN3CCCC3Cn3cccn3)cn12` (stereo unspecified), the “Percent Effect” value is 71.56%.

For the compound `Cc1cnn(CC(C)NCc2csc(-c3ncccn3)n2)c1` (stereo unspecified), the “Percent Effect” value is on record as 10.59%. For the compound `O=C(NCCc1ccco1)Nc1cc(C(F)(F)F)c[nH]c1=O`, the “Percent Effect” value was 9.339%. Regarding `O=C(O)CC(O)(CC(=O)O)C(=O)O.O[C@@]1(c2ccccn2)CC[C@H]2CN(Cc3cccc(Cl)c3Cl)C[C@H]21`, the “Percent Effect” value was 14.33%.

As for `COCCn1cc(C(=O)N2CCCC2c2cc(C)on2)c2ccccc21` (stereo unspecified), the “Percent Effect” value was -20.39%. `Cc1ccc(CN(CCN(C)C)Cc2ncc[nH]2)s1`: the “Percent Effect” value is given as -11.95%. The value for `COc1ccccc1CC(=O)N1CCCC(n2nc(C)nc2C)C1` (stereo unspecified) was -10.87%.

For `CCN1CCC2(CC1)CC(NCc1cccs1)c1ccccc1O2.O=C(O)C(F)(F)F.O=C(O)C(F)(F)F` (stereo unspecified), the “Percent Effect” value is on record as -24.55%. The value for `COC[C@@H]1CCC[C@@]12CN(Cc1ccc(C)s1)CCO2.O=C(O)C(F)(F)F` was -18.91%.

Turning to `Cc1[nH]c2ccc(C#N)cc2c1CCNc1ncnc2c1CCNCC2`, the “Percent Effect” value is on record as 7.503%.

With `COCCNC(=O)[C@H]1CO[C@H]2CCN(Cc3cccs3)C[C@H]2C1`, the “Percent Effect” value was 78.89%. The value for `CCCn1cc(-c2cc(-c3c[nH]cn3)c(C#N)c(N)n2)c(C)n1` was 15.71%. The value for `Cc1cccc(CN2C[C@@H]3COC[C@]3(COc3cccnc3)C2)n1.O=C(O)C(F)(F)F.O=C(O)C(F)(F)F.O=C(O)C(F)(F)F` was -8.53%; that for `CN(C)S(=O)(=O)c1ccc(-c2nc(C#N)c(NC(C)(C)C)o2)o1.Cl` was 74.72%; that for `CCN1CCC2(CCC(=O)N2Cc2cccc(C)n2)CC1.O=C(O)C(F)(F)F.O=C(O)C(F)(F)F` was -30.9%.

In the case of `c1cc(-c2cncnc2)cc(-c2ccn(CC3CCNC3)n2)c1` (stereo unspecified), the “Percent Effect” value is 8.343%.

As for `Cc1nc2sccn2c1CN(CCCN(C)C)Cc1ccccn1.O=C(O)CC(O)(CC(=O)O)C(=O)O`, the “Percent Effect” value was -0.915%. As to `Cc1c(-c2cc(C(F)(F)F)nc(N3CCC(N)CC3)n2)cnn1C`, the “Percent Effect” value was -8.82%.

Regarding `COc1cc(CNCC(O)c2cccc(F)c2)cc2c1OCO2.Cl` (stereo unspecified), the “Percent Effect” value is -9.248%. The value for `COc1ccccc1N1CCC(CNCc2cccc(O)c2)C1` (stereo unspecified) was 14.53%; that for `CCCn1[nH]cc/c1=N\C(=O)CN1CCc2c(nc(C3CC3)n2C)C1` was 7.757%. The value for `Cc1ccc(N2CCN(C(=O)CN3C[C@@H]4CC[C@H]3C4)CC2=O)cc1` was -8.228%. Regarding `Cc1ncc(CNC(C)(C)CO)c2cc(C(=O)c3ccc(Br)cc3)oc12`, the “Percent Effect” value was 39.89%. The value for `CC(=O)Nc1nc(C(=O)Nc2ccc(N3CCCCC3)nc2)cs1` was 50.82%.

On to `O[C@@H]1CN(c2nc3ccccc3s2)CC[C@H]1c1ccc2c(c1)OCO2`, for which the “Percent Effect” value is on record as -12.43%. With `Cl.Fc1ccc(F)c(CN2CCC(c3cc4ncccc4cn3)CC2)c1`, the “Percent Effect” value is given as 103.6%.

With `COCCN(C)c1ccc(NCc2ccsc2)nc1`, the “Percent Effect” value was found to be 90.49%.

As for `Cc1cccn2cc(CN3CCCC(c4noc(C5CC5)n4)C3)nc12` (stereo unspecified), the “Percent Effect” value amounted to 100.9%. Then `COCC(=O)N1CCCCC1c1ccnc(Nc2ncc(C)s2)n1` (stereo unspecified), with -16.88%. On to `Cc1cc(NCCNc2ccc(C#N)cn2)nc(C)n1`, for which the “Percent Effect” value is -18.17%. `Cc1ccc(CN2CC[C@@H]3OCCN(S(C)(=O)=O)[C@H]3CC2)s1.O=C(O)C(F)(F)F`: the “Percent Effect” value came out at 16.37%. Then `C[C@H]1CN(c2ccccn2)C[C@@]12CCN(Cc1cccnc1)C2=O.O=C(O)C(F)(F)F.O=C(O)C(F)(F)F`, with -8.389%. Then `CCC(C)[C@H](N)c1nnc(SCC(=O)Nc2cc(C)ccc2C)o1.Cl` (stereo partly specified), with -10.79%; and `O=C(O)C(F)(F)F.c1ccc(N2CCCC3(CCN(Cc4cccs4)C3)C2)nc1` (stereo unspecified), with -4.42%; and `CCN(C(=O)c1nc2c(s1)CCCN2Cc1ccccc1)C(C)C`, with 52.41%. Take `CCCN(CC(=O)N1CCNCC1)C(=O)c1cccc(Cl)c1.O=C(O)C(F)(F)F`: the “Percent Effect” value was determined as 0.5334%.

In the case of `c1ccc(C2CCN(c3cncc(-n4cccn4)n3)CC2)cc1`, the “Percent Effect” value worked out at -1.073%. For `O=C(Cc1ccccc1)N1CCCC2(COCCN(CC3CC3)C2)C1.O=C(O)C(F)(F)F` (stereo unspecified), the “Percent Effect” value amounted to -3.666%.

Consider `COc1cccc(N2Cc3nc(=O)n(Cc4cccc(F)c4)n3C2=O)c1`, for which the “Percent Effect” value is 19.15%. Then `Cc1cccc(NC(=O)N2CCCn3cnc(CN(C)C(C)C)c3C2)c1.O=C(O)C(F)(F)F`, with -43.51%.
